Measured values: the supplement of paper PMC4466236
Over roughly 33,000 sequences, “E-score (dimensionless, -0.5 to 0.5)” has its median near -0.058; the highest 2% begin near 0.35. The full list was thinned out, with the highest values kept by preference.

Tested on: MvaT
Experiment: PBM 8-mer E-score (mean of HK and ME arrays) (E-score (dimensionless, -0.5 to 0.5)); higher = stronger relative binding preference
In short: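 Full-length P. aeruginosa MvaT carrying an N-terminal glutathione S-transferase tag was tested by protein binding microarray following a previously described protocol. Two universal double-stranded 60-mer arrays, ME and HK, were used, each with a constant 25-mer primer region and a variable 35-mer region covering all 8-mers. The rank-based E-score is the mean of the two arrays, parsed with a custom script. Its range runs from -0.5 to 0.5 for each 8-mer.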

| Sequence | PBM 8-mer E-score |
| --- | --- |
| GGCGGAAC | -0.146 |
| AATTTATG | 0.273 |
| GCGGGTTA | 0.0558 |
| GTAAGTTA | 0.396 |
| AGAATATA | 0.378 |
| AAACAATA | 0.375 |
| GCGTGGAC | -0.192 |
| CATATTCA | 0.184 |
| AAGTTTAT | 0.358 |
| CTCCGCCA | -0.247 |
| AGTTATTA | 0.414 |
| ACGGAAGG | -0.218 |
| AGATAAAT | 0.241 |
| TACGTTGA | 0.0324 |
| CAATCCAA | -0.0468 |
| GATAAATA | 0.382 |
| ACTAAAAC | 0.289 |
| AGGTGACT | -0.173 |
| ACCTGTCG | -0.277 |
| ATATTAGG | 0.309 |
| CTGTAATA | 0.36 |
| ACATATAA | 0.446 |
| ATTTAATG | 0.376 |
| CTAAAAAA | 0.0548 |
| GATATAGA | 0.206 |

| Sequence | PBM 8-mer E-score |
| --- | --- |
| CATATAAG | 0.35 |
| ACGCAGGC | -0.282 |
| ATACAATA | 0.372 |
| CGAATTAA | 0.308 |
| CAATAAAC | 0.254 |
| CTGCTGTC | -0.222 |
| ATATAGAA | 0.366 |
| ACAATATC | 0.258 |
| CTCCCTAA | -0.204 |
| CTTTTACA | 0.0261 |
| AACCGTTG | -0.0901 |
| ATCGTCAC | -0.196 |
| ATATACAG | 0.379 |
| CTATAGAA | 0.103 |
| CTCTTATA | 0.289 |
| TAGGGTAA | 0.133 |
| GAGGAGTA | -0.153 |
| AAATATCT | 0.277 |
| GCGATATA | 0.361 |
| CTCATAAA | 0.0815 |
| ATACTGGG | 0.00507 |
| CAGTGTCC | -0.176 |
| CACTACGA | -0.0417 |
| AATAAAGG | 0.228 |
| CGTGCGCC | -0.27 |

| Sequence | PBM 8-mer E-score |
| --- | --- |
| CAATTTAA | 0.366 |
| AATAAAAA | 0.415 |
| ACTTAAAT | 0.331 |
| ATAAAGTG | 0.228 |
| ATAAATTG | 0.369 |
| GAACTTGA | 0.266 |
| AATTTTTG | 0.194 |
| TAATAAAA | 0.389 |
| GCAATTTA | 0.307 |
| ACTTAATC | 0.187 |
| ACTAACTC | 0.118 |
| ATTCTTGA | 0.0466 |
| TACATTAA | 0.38 |
| AGTAATGG | 0.124 |
| AAATCATG | -0.0303 |
| TAAAATTA | 0.288 |
| AATTAGTA | 0.384 |
| CTTAATGA | 0.0908 |
| ACGGACGA | -0.238 |
| CAATATCG | 0.18 |
| ATGACCAC | -0.00499 |
| GGAATTAA | 0.347 |
| AAAACAAG | 0.122 |
| TATTATCA | 0.404 |
| ATAAGTAT | 0.356 |

| Sequence | PBM 8-mer E-score |
| --- | --- |
| GAATGTAA | 0.232 |
| TAGCTATA | 0.241 |
| CACTTAAA | 0.0563 |
| CACAACCG | -0.028 |
| GACATATA | 0.362 |
| GGAAATAA | 0.31 |
| CTACATGC | -0.081 |
| AGTTCTGA | 0.144 |
| GTGAACCA | -0.139 |
| CTTTTAAC | 0.314 |
| AATATAGG | 0.288 |
| ACCGTAGA | -0.0538 |
| TAAGAACA | 0.123 |
| AATAAGTC | 0.298 |
| GCAAACAA | 0.0823 |
| CATAACTA | 0.286 |
| AATTTGGC | 0.161 |
| CCCTAAGA | -0.184 |
| AGCCCGGA | -0.201 |
| CAATTTGG | 0.0733 |
| ATTATCTG | 0.355 |
| AAAGCGTT | 0.0685 |
| AAAACTTA | 0.386 |
| CCACCGTC | -0.258 |
| AAAAAGTA | 0.154 |

| Sequence | PBM 8-mer E-score |
| --- | --- |
| CTTTATCA | 0.182 |
| ACTCGTGA | -0.0788 |
| CTGTTACA | 0.111 |
| GAATGGGC | -0.16 |
| GTTATAAC | 0.434 |
| GAACATAA | 0.256 |
| GATAGTTA | 0.311 |
| TCTATACA | 0.136 |
| CTTATCGC | 0.049 |
| CTAGTTAA | 0.36 |
| CTCTATCC | -0.0794 |
| CCAATGAA | -0.1 |
| CTTAATCA | 0.174 |
| AGCTCGAG | -0.0655 |
| TAAAATCA | 0.198 |
| AGCGTTGA | -0.0483 |
| ATAAATCG | 0.255 |
| ATAGTCAA | 0.165 |
| AGGACGGA | -0.0832 |
| CCGCAAAG | -0.132 |
| CTATTTAA | 0.274 |
| GATTAAGA | 0.157 |
| GACACACA | 0.101 |
| ATAATTAG | 0.429 |
| CTTATAAG | 0.394 |

| Sequence | PBM 8-mer E-score |
| --- | --- |
| AACTCGTC | 0.0126 |
| CCGAAACA | 0.00391 |
| CGTGTCCA | -0.105 |
| TAAATTAA | 0.437 |
| GATATTCA | 0.0985 |
| CTAGGCCA | -0.211 |
| AATATTGG | 0.278 |
| AAATATGA | 0.241 |
| ACACCATA | 0.0603 |
| CGCGTCCC | -0.132 |
| CGAGGTAC | -0.301 |
| GTAGGGCA | -0.179 |
| CTATAACA | 0.297 |
| AAATAACT | 0.375 |
| AGATATTC | 0.209 |
| CATAACAA | 0.0795 |
| CACATAAG | 0.122 |
| CACAATAG | 0.176 |
| AGTCTAAC | 0.049 |
| GAATATTA | 0.4 |
| CTAAAATC | 0.148 |
| CTTATTAC | 0.367 |
| GAGGGTGC | -0.16 |
| GATTATGC | 0.148 |
| GATATTTA | 0.326 |

| Sequence | PBM 8-mer E-score |
| --- | --- |
| ACCACATC | -0.0359 |
| ACTCTGGC | -0.165 |
| AATAGTTA | 0.387 |
| AAGCATAG | -0.033 |
| CTTTAAAG | 0.25 |
| ATACCCAG | 0.103 |
| TAAAAAAA | 0.321 |
| CTCCTAAA | -0.112 |
| ACTTACAA | 0.307 |
| AACCAGGC | -0.183 |
| CTGTTATA | 0.359 |
| GCTATGGA | -0.0686 |
| AGATATAC | 0.155 |
| AAAGCTCC | -0.295 |
| GTTAAAGA | 0.11 |
| GTGATAAA | 0.211 |
| CACTATTC | 0.0563 |
| CTGTAATC | 0.0848 |
| AATCCGCC | -0.0734 |
| ATTTATTA | 0.434 |
| CCTGAATA | 0.0626 |
| ATTAAACC | 0.249 |
| GTTATTGA | 0.311 |
| ATATTTGG | 0.177 |
| ACGGCAGA | -0.166 |

| Sequence | PBM 8-mer E-score |
| --- | --- |
| CCTCGAGC | -0.149 |
| CATATTTC | 0.26 |
| GTCTAATA | 0.269 |
| CTGATAGC | -0.222 |
| AAGTATAC | 0.338 |
| AGGATAAT | 0.353 |
| CAGGTGAG | -0.208 |
| AGCTGGCC | -0.255 |
| AATAAGAG | 0.222 |
| CACTATAA | 0.312 |
| TAAATATA | 0.442 |
| CGTTAACA | 0.114 |
| ATTATAAA | 0.462 |
| CATATATG | 0.449 |
| CTATTTTA | 0.261 |
| CTCTAATA | 0.364 |
| ATGTATAC | 0.332 |
| AGCTGGGG | -0.186 |
| GAATCGCC | -0.206 |
| ATCCCAGA | -0.203 |
| ACTACGCG | -0.0273 |
| ATGGCACA | -0.0727 |
| GCTATAAA | 0.217 |
| AATATAGT | 0.398 |
| CGGAGGGA | -0.311 |

| Sequence | PBM 8-mer E-score |
| --- | --- |
| ACATTAAG | 0.265 |
| GCGTATTA | 0.193 |
| ATCATTAC | 0.235 |
| ACTTTTTG | 0.122 |
| AACAATTG | 0.217 |
| ACATATAG | 0.264 |
| TGCTATAA | 0.285 |
| AATTAAGT | 0.395 |
| AGGCTTAC | -0.247 |
| CTAAGCAC | -0.0271 |
| ACATTGTC | 0.116 |
| ATTTTTCC | 0.0867 |
| ATATTAAA | 0.466 |
| AAATAATC | 0.301 |
| AATAATAT | 0.453 |
| AGCTGTCA | -0.156 |
| TAGTAAAA | 0.315 |
| AGTCGACG | -0.209 |
| CATAAATG | 0.112 |
